Assay results reported in PMC12136788.
Substitutions are numbered along the chain they refer to. Whole data set: some 24,000 sequences, median “enrichment r” near 0.99, cut for the highest 2% near 3.7. The full list was thinned out, with the highest values kept by preference.

T1: UNK ZnF1-3 (human, UniProt Q9C0B0 31-174)
T1 sequence: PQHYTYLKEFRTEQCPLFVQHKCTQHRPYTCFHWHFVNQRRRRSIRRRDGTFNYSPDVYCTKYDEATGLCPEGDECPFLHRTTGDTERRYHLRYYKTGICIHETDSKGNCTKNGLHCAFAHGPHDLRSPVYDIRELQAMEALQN

B1: chr5:134790399:134790400:-_ENSMUSG00000060261_ENSMUST00000173341|mus_hu|FALSE|FALSE (ssRNA)
RNA: GGGAGUUCUACAGUCCGACGAUCGGGAGGCGAGAGGGGGCGAGGGGCCCGUGCGUGUCGGUCGCGCUCCUGUCACCGCCGCAUGGCCGCCCCGCAGGCAGGGCCUCGCUCAGCGCCUUGAUCCGAUCACUGGGGGACAGAGGCCAACAGAGGAUUGAGCAUCA
B2: chr22:19452774:19452775:-_ENSG00000070010_ENST00000399523|hu_hu|hu_hu_hu_mus_False|28_58 (ssRNA)
RNA: GGGAGUUCUACAGUCCGACGAUCCUUCUCAUUGUAGUUGAUAGCAAUCACAUCUCCAGUCGUCAGACAGGCGAAGUUCCUAAGUGCAUUUUCUAAUACCGCUUUAGGGUUGGUGAUAUCCAGGAAGUCUGGGCUCUGAGGCUGCAACAGAGGAUUGAGCAUCA
B3: chr3:119456006:119456007:-_ENSMUSG00000028134_ENSMUST00000029780|mus_hu|FALSE|FALSE (ssRNA)
RNA: GGGAGUUCUACAGUCCGACGAUCAAUAUGAAGUACACGAGAAGGAGCACCAUCCAUUUUAUCUUCUCCUUUAAAUUUUUUACUAUCAUUACCAUUGGCUGUAACUACCAUGCUGCUCAUAUUAGAGUUCGGACUACUGAGAACCAACAGAGGAUUGAGCAUCA
B4: chr14:59855892:59855893:+_ENSMUSG00000035469_ENSMUST00000043227|mus_mus|motif|central (ssRNA)
RNA: GGGAGUUCUACAGUCCGACGAUCGCUUCCAUUAUUAUAUCAGAAGAAAACAUUAAUUUCAAUAAUAGUUUCUUGCUUUCGGUGAUUAUAACCAAAACCAAGUAGAAAAAUAAAAAGAUUGCAUUUAAAAAAAAUUUGCAAACCCAACAGAGGAUUGAGCAUCA
B5: chr14:59855892:59855893:+_ENSMUSG00000035469_ENSMUST00000043227|mus_hu|motif|central (ssRNA)
RNA: GGGAGUUCUACAGUCCGACGAUCUUCCAUUAUUACAUUAGAUGAAAAAAUCAAUUCAAAUAAGAGUUGUCAUAUCCUGCGGUGAUUAACAAAAAAACAAGUAGAAAAAUAAGAGAGUGUAUUUAAAAAAAAUAAUCAAAUGCUCAACAGAGGAUUGAGCAUCA
B6: chr2:42509997:42509998:+_ENSG00000143924_ENST00000318522|hu_hu|FALSE|FALSE (ssRNA)
RNA: GGGAGUUCUACAGUCCGACGAUCUCGCUGAGUUCUCUCCUCAUAAUUAAAUAGUACUACUACUGAUGCAAUGAAAUAAACUAUUUUCCCGGUCGGAAGAAGGUAAACAUUAGCUCUACAGUCCUUUCCUCGAUAACCAUAUGCCAACAGAGGAUUGAGCAUCA
B7: 55555555_55559808_3342_CDS_ENSG00000115355_ENST00000336838|human|control|control (ssRNA)
RNA: GGGAGUUCUACAGUCCGACGAUCCAAAAGUUUAUACCUGUCAUCAGUACUUUGUUCAUCAUGUAAGAGUCGCUCCUUAUUUAACCCUAUCUUCUCAAGCUCAUGAGUUAAUUUUUCGAGAUCAUUGUUCAUCUGUUGGGUCUUCAACAGAGGAUUGAGCAUCA
B8: chr8:72542918:72542919:-_ENSMUSG00000031858_ENSMUST00000050561|mus_mus|FALSE|FALSE (ssRNA)
RNA: GGGAGUUCUACAGUCCGACGAUCAGCUAUCAAGCCAAGAGGAGCUGAGCUGGUCCCAUAACUGUCCUCCAUGGGAAAGCUAAAUAGCUGCCAGGAAGGAACCCUCUCAUUCAGGUCCAAUGGGACUUCUGCCUGAUGCUUAGGCAACAGAGGAUUGAGCAUCA
B9: chr7:141441981:141441982:+_ENSG00000106028_ENST00000265304|hu_mus|hu_hu_hu_mus_False|8_88 (ssRNA)
RNA: GGGAGUUCUACAGUCCGACGAUCCUCAUGUCUUACAAACUGACGAAGUACCUGUAACACAGGUCUUCGAAACAUGGCUUCUGUUUUUCUUACAACCUAAUCUUUAGGCUUUUCCUAAAGGAAAGAAUAACCCGAGCAAAAUGACAACAGAGGAUUGAGCAUCA
B10: chr5:159492046:159492047:+_ENSG00000113312_ENST00000231238|hu_hu|FALSE|FALSE (ssRNA)
RNA: GGGAGUUCUACAGUCCGACGAUCAGUCAGCUUGUAAAGCUUUUGUUAUCUUUGUUAUCUGUUAUUAUUUGGAUUUUGAACGAAAUUGAUGGAGUACGAGCCGGUAGAGGAAUCCUGUUUGAUCUGGAAAUUUUCCGUGGAGAGCAACAGAGGAUUGAGCAUCA
B11: chr7:54825262:54825263:-_ENSG00000132432_ENST00000352861|hu_hu|hu_hu_hu_mus_False|58_58 (ssRNA)
RNA: GGGAGUUCUACAGUCCGACGAUCCUGCCGGCUGGGCUCCACAAACUGCAUUACCUGAUCCAUGUUUGUUGGAUGGCACACCUAAAACGUAGAGACACGUAGCUCAGGAGAGAACCGAGCCCAACGGAACCGGAAGCUGGCAACCAACAGAGGAUUGAGCAUCA
B12: chr2:148701057:148701058:-_ENSG00000115947_ENST00000542387|hu_hu|FALSE|FALSE (ssRNA)
RNA: GGGAGUUCUACAGUCCGACGAUCUGACCGCAGGUUUUUGCUGAUAUUGAAAUGCUUCUGUAGUACUUCUUGCACACUUCUAUCUUCUGAGAGAUACUGAACAUUUUCAUUCCACUUCUCAGCAAAAACCUUGUCUGGAAACUCCAACAGAGGAUUGAGCAUCA
B13: chr15:59961163:59961164:-_ENSG00000140299_ENST00000607373|hu_mus|FALSE|FALSE (ssRNA)
RNA: GGGAGUUCUACAGUCCGACGAUCGCCGACAUACUCCAUGGGAACAAGCUCUGCCAGCUCGGCCAAGUUAAAGACGUAUCUGAUCUUCUGACUGAACUUUGAACUGAUAAAUGGUCGUGUAACAGCCAGAAGUGUUCGGAUAAACAACAGAGGAUUGAGCAUCA
B14: 6624775_6624895_1421_CDS_ENSMUSG00000041272_ENSMUST00000039987|mouse|control|control (ssRNA)
RNA: GGGAGUUCUACAGUCCGACGAUCGCUCGGAUGCAUGGCGGUGAGCUGAGGAGUCAUUCCUGGUUGUUGGUGAUAGUGAGAACUUAGGUACAGAGCUGAGUGGGCCUGGCUGGGCCCAUGGAAUACUGACGGCUUUGAGUUGACCAACAGAGGAUUGAGCAUCA
B15: chrX:35795285:35795286:-_ENSMUSG00000016534_ENSMUST00000061755|mus_mus|FALSE|FALSE (ssRNA)
RNA: GGGAGUUCUACAGUCCGACGAUCGAAAUUCAUCUCCCAUUCUGCAUAAAGGCAAGUACCCUUUGAAUCUGUCAAAUUAACUAUCAAUGCAUUGGACUGAACGGCUCCUAGGAACAGAAAGAUCAGGAUGAGCUUUGCGCCUUUCAACAGAGGAUUGAGCAUCA
B16: 74470573_74471800_972_CDS_ENSMUSG00000021577_ENSMUST00000022062|mouse|control|control (ssRNA)
RNA: GGGAGUUCUACAGUCCGACGAUCGUUGAUGAGAAUCCCCCCCUCUCCACGACACCCUUCUGUGAUGAGGCAGCCAGCACCGUAUAUACCUGUGGGGUGGAACUGAACAAAUUCUAAGUCCUGGCAAGGCAAACCAGCCCUAGUCAACAGAGGAUUGAGCAUCA
B17: chr1:109605286:109605287:-_ENSG00000197780_ENST00000461096|hu_mus|hu_hu_hu_mus_True|18_38 (ssRNA)
RNA: GGGAGUUCUACAGUCCGACGAUCAAGUUUCAGAGUAACAUUCAGUAACCUCUUUAAAUGCAAUUAUCCUUAUUAUAAGCUAAGCAGAAUAAUAAUUUAAUACAUAGAGUGAACUACCACAAAACCUUGAACCGCGAAAAUGGUCAACAGAGGAUUGAGCAUCA
B18: chr1:150192741:150192742:-_ENSG00000143401_ENST00000314136|hu_hu|FALSE|FALSE (ssRNA)
RNA: GGGAGUUCUACAGUCCGACGAUCUUAAUUAUGGGCUAAAAAUGACUAAUACAGUAAGCUUGAAUUUAAAAAAUUAAGUCUAAAUAAAUUGCUAGGGAAUUCCACAAUGGGAGUCAAUGAAAAUUUUUCUCUACAUACAAUAUGCAACAGAGGAUUGAGCAUCA
B19: chr1:109605286:109605287:-_ENSG00000197780_ENST00000461096|hu_mus|hu_hu_hu_mus_True|18_98 (ssRNA)
RNA: GGGAGUUCUACAGUCCGACGAUCAAGUUUCAGAGUAUUCAGUGAUCACCUCUUUAAAUGCAAUUAUCCUUAUUAUAAGCUAAGCAGAAUAAUAAUUUAAUACCGUAAGUGAACUACCACAAAACCUUGAACCGCGAAAAUGGUCAACAGAGGAUUGAGCAUCA
B20: chr3:160150142:160150143:+_ENSG00000113810_ENST00000344722|hu_hu|motif|central (ssRNA)
RNA: GGGAGUUCUACAGUCCGACGAUCAAAACCUGCCAUAAAUUCAUUAAGCCUUUGUUUCCGAAGAUCUUCAUAUGCCUGUCGGAAACUGUCUCUUUCAUAAGUAAUUUUGUCCAAUUCUGCUACCCGUUGCAAAUACAAUUCUUCCAACAGAGGAUUGAGCAUCA
B21: chr1:150192741:150192742:-_ENSG00000143401_ENST00000314136|hu_hu|motif|central (ssRNA)
RNA: B18 RNA with U80G, A81G
B22: chr16:57198444:57198445:-_ENSMUSG00000022749_ENSMUST00000023431|mus_mus|motif|central (ssRNA)
RNA: GGGAGUUCUACAGUCCGACGAUCCCUAAAAGAAGCUGGCGUCUUACUACAGUAAUACUGAGCCAAAGAGAACAGGUCUUCGGUGUCUUCCAGAUUCAGGCUGGCCGGGGUACUUUCCAAAAAGCGGAUAACUUCUUCUUUGCUCAACAGAGGAUUGAGCAUCA

These binders were tested against T1, UNK ZnF1-3 (assay: nsRBNS (natural sequence RNA bind-n-seq); RBNS binding buffer (assumed for nsRBNS): 25 mM Tris pH 7.5, 150 mM KCl, 3 mM MgCl2, 0.01% Triton X-100, 500 ug/ml BSA, 20 U/ml SUPERase-In, 4 C; UNK is unkempt and MSI1 is Musashi-1; names of the RNAs are library labels; protein concentration not given here; high values mean tight binding).
With B1 the binding signal was 0.997 enrichment R.
B2 was tested, and the binding signal was 0.837 enrichment R.
Work on B3 yielded a binding signal of 4.17 enrichment R.
Work on B4 yielded a binding signal of 4 enrichment R.
B5 gave a binding signal of 6.68 enrichment R.
For B6, the binding signal was 0.867 enrichment R.
In the case of B7, the binding signal is reported as 0.637 enrichment R.
For B8, the binding signal was 1.1 enrichment R.
For B9, the binding signal was 0.719 enrichment R.
Work on B10 yielded a binding signal of 3.66 enrichment R.
B11 showed a binding signal of 1.08 enrichment R.
With B12 the binding signal was 0.287 enrichment R.
For B13, the binding signal was 0.638 enrichment R.
Work on B14 yielded a binding signal of 1.32 enrichment R.
Binder B15 has a binding signal of 1.22 enrichment R.
For B16, the binding signal was 1.28 enrichment R.
Work on B17 yielded a binding signal of 0.848 enrichment R.
B18 gave a binding signal of 4.88 enrichment R.
With B19 the binding signal was 0.885 enrichment R.
B20 gave a binding signal of 1.2 enrichment R.
B21 was tested, and the binding signal was 6.83 enrichment R.
Binder B22 has a binding signal of 1.25 enrichment R.
